High-throughput results: PubChem BioAssay, National Center for Advancing Translational Sciences (NCATS)
Sm TGR block = inhibitors of Schistosoma mansoni thioredoxin glutathione reductase. actives 3% (n = 360,000). purified TGR, DTNB reduction, TNB absorbance 405 nm. Q962Y6. Potency, µM (doses to about 114 µM), without a hit: top-dose activity change, negative = inhibition, actives largely listed as inhibitors; active means well fitted inhibition curve with a large enough effect; inconclusive means small, poorly fitted or top-dose-only effect; inactive means no such curve, though single readings can be large or run the other way; further: potency means the concentration at half of the fitted maximal effect; on the % scale 0 is the no-effect control and ±100 the full control effect; nearly all actives have a fitted effect of over 60% in size
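First, TGR (20 nM dispensed) and NADPH were mixed with compound. Second, a 15 min room-temperature incubation followed. Third, further NADPH and then DTNB were added to start the reaction. Finally, TNB absorbance was monitored kinetically.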
CHX counter = counter-screen hit for Shiga toxin inhibitors, cycloheximide; max response, %; actives 12% (n = 300,000); cell reporter, cycloheximide protein synthesis inhibition counterscreen; AID 2314; in the data active means max response mostly above about 13%, no sharp cut-off; inactive means mostly below about 14%; further: read at 38.3 µM for the half of the compounds with a filed dose; 0% is about no effect
FMDV antiviral = antivirals against foot and mouth disease virus; FMDV antiviral cell-based qHTS; actives 1.2% (n = 410,000); Potency, µM (highest dose often 57.9 µM), for the others: at the highest dose activity change, negative = inhibition, hits mostly inhibitors; AID 1159524; calls by dose curve; tested in HEK293T cells; further: read-out not given here; potency means the concentration at half of the fitted maximal effect; on the % scale 0 is the no-effect control and ±100 the full control effect; nearly all actives have a fitted effect of over 45% in size
Shiga toxin inh = Shiga toxin inhibition; Vero cells, Shiga toxin protein synthesis inhibition reporter; inhibition, % at 38.7 µM; actives 9.2% (n = 290,000); AID 2315; in the data active means inhibition mostly above about 28%, no sharp cut-off; inactive means mostly below about 43%; further: 0% is about no effect
Starred values were filed as active, the others as inactive; [ ] = remark or other dose. This is a sample that favours compounds with a hit; in the whole collection about 12% have one here.

How did CC(=NNC(=O)c1ccncc1)c1ccc(O)cc1O do in these assays?
FMDV antiviral: 10%

How did COc1ccc(-c2cc(C(=O)N3CCC4(CC3)OCCO4)c3ccccc3n2)cc1 do in these assays?
Sm TGR block: -8%; CHX counter: 25*; FMDV antiviral: 11%; Shiga toxin inh: 39

What do the screens show for `O=C1C(C=NC2CC2)=C(O)c2ccccc21`?
Sm TGR block: -18%; CHX counter: 37*; FMDV antiviral: 30%; Shiga toxin inh: 57*

Results for CCC1Oc2ccc(C)cc2N(CC(=O)NCCc2ccccc2)C1=O (stereo not given) ?
Sm TGR block: 5%; FMDV antiviral: -6%

What do the screens show for `Cn1c(=O)c2c(nc(Br)n2Cc2ccc3ccccc3c2)n(C)c1=O`?
Sm TGR block: -26%[11.4 µM]; CHX counter: -4; FMDV antiviral: 14µM*; Shiga toxin inh: -19

Results for CC(C)c1ccc(C(=O)Nc2ccc(CN3CCOCC3)cc2)cc1 ?
Sm TGR block: 29%; CHX counter: 23*; FMDV antiviral: -6%; Shiga toxin inh: 55*

What do the screens show for `Cc1cccnc1Nc1nc(-c2ccc(O)cc2)cs1`?
Sm TGR block: 0%; CHX counter: 50*; Shiga toxin inh: 157*

What do the screens show for `Cn1c(SCc2ccccc2Cl)nnc1-c1cnccn1`?
Sm TGR block: 43%; CHX counter: 24*; FMDV antiviral: 66%; Shiga toxin inh: 133*

How did COc1ccc(/C(N)=N/OC(=O)CCc2ccccc2)cc1 do in these assays?
Sm TGR block: 2%; CHX counter: 52*; FMDV antiviral: -4%; Shiga toxin inh: 93*

What do the screens show for `O=C(N/N=C\c1c(O)ccc2ccccc12)c1ccc(O)cc1`?
Sm TGR block: -9%; CHX counter: 2; FMDV antiviral: 26%; Shiga toxin inh: 12

What do the screens show for `CC1CCN(S(=O)(=O)c2ccc3c(c2)CCC(=O)N3CC(=O)Nc2cccc(C#N)c2)CC1`?
Sm TGR block: 10%; FMDV antiviral: 33%

How did CCS(=O)(=O)c1ccc(O)c(NC(=O)/C=C/c2ccccc2)c1 do in these assays?
Sm TGR block: 0%; CHX counter: 28*; FMDV antiviral: 55%; Shiga toxin inh: 73*

Results for N#C/C(=C\c1c[nH]c2ccccc12)c1nnc2n1CCCCC2 ?
Sm TGR block: 7%; CHX counter: 3; FMDV antiviral: 61%; Shiga toxin inh: 7

What do the screens show for `COc1cc(OC)cc(-c2nc3ccccc3c(=O)o2)c1`?
Sm TGR block: -29%; CHX counter: -3; FMDV antiviral: -5%; Shiga toxin inh: 14

What do the screens show for `Cc1cccc(Cn2cc(C(=O)c3ccccc3)c(=O)c3cc4c(cc32)OCO4)c1`?
Sm TGR block: 0%; FMDV antiviral: -18%

How did COc1ccc(S(=O)(=O)c2cn(Cc3ccccc3)c3cc(N4CCCC4)c(F)cc3c2=O)cc1 do in these assays?
Sm TGR block: 1%; FMDV antiviral: -4%

What do the screens show for `O=C(c1ccc(S(=O)(=O)c2cccc(Cl)c2)c([N+](=O)[O-])c1)N1CCN(c2ccccn2)CC1`?
Sm TGR block: 3.5µM*; CHX counter: 22*; FMDV antiviral: 16µM*; Shiga toxin inh: -12

Results for Cn1cccc1/C=N/NC(=O)c1ccccn1 ?
Sm TGR block: 3%; CHX counter: 31*; FMDV antiviral: -1%; Shiga toxin inh: 84*

Results for COc1cccc(C(=O)N(Cc2cc3ccc(C)cc3nc2N(C)C)C2CC2)c1OC ?
FMDV antiviral: -11%

How did COc1ccccc1C(=O)N/N=C/C(C)=C/c1ccccc1 do in these assays?
Sm TGR block: -9%; CHX counter: 19*; FMDV antiviral: 51%; Shiga toxin inh: 113

What do the screens show for `CCCCn1c(=O)nc2n(-c3ccc(Br)cc3)c3ccccc3cc-2c1=O`?
Sm TGR block: -4%; FMDV antiviral: -8%

Results for Cc1ccc(/C=N/Nc2ccnc3cc(Cl)ccc23)c(C)c1 ?
Sm TGR block: -12%; CHX counter: -3; FMDV antiviral: 40µM*; Shiga toxin inh: -3

How did COc1ccc(-c2cn3nc(N4CCCC(C(=O)Nc5cccc(OC)c5)C4)sc3n2)cc1 (stereo not given) do in these assays?
Sm TGR block: 19%; FMDV antiviral: -26%

What do the screens show for `Cc1ccc(-c2cc(C(=O)N3CCCCC3)c3ccccc3n2)cc1C`?
Sm TGR block: 9%; CHX counter: 23*; FMDV antiviral: 15%; Shiga toxin inh: 33
